The source of these data is PubChem BioAssay (NCATS).

Records with an inconclusive call do not appear. The source made the active and inactive calls. Unless noted, calls come from the whole dose curve; as a rule, active = well fitted inhibition curve with a large enough effect; inconclusive = small, poorly fitted or top-dose-only effect; inactive = flat fitted curve, though single readings scatter.

A short description of experiment [1]: qHTS drug screen for cell cycle checkpoint inhibitors in PARPi-resistant BRCA-mutant ovarian cancer cell lines. (AID 1963452; calls by dose curve). As to conditions: PEO1/OlaR viability, CellTiter-Glo luminescence, 96 h, stronger effect = lower value. In a few lines: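 PEO1, PEO4 and PEO1/OlaR ovarian cancer cells, 600 per well, exposed 96 h at 37C to a dilution series. Viability read by CellTiter-Glo luminescence, normalized to DMSO and empty wells; activity summarized as Z-AUC.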
(qHTS replaces the single test concentration by a dilution series.)

The nature of experiment [2]: qHTS for identification of novel therapeutic agents for treatment of microphthalmiaassociated transcription factor (MiT) renal cell carcinoma (RCC) (AID 1963991; calls by dose curve; note: potency is the fitted concentration of half-maximal effect). The note with it: CellTiter-Glo, 48 h; for z-score: stronger effect = lower value. In a few lines:
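Three TFE3-fusion RCC cell lines (UOK109, UOK124, UOK145), 500 cells/well, were exposed to the 1912-compound MIPE 4.0 library for 48 hours at 37 C. Viability was read by CellTiter-Glo luminescence, normalised to DMSO (100%) and empty wells (0%), with 11-concentration curve fits.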

Experiment [3] has as its system 7G8. Briefly: qHTS profiling for inhibitors of Plasmodium falciparum proliferation (AID 504749).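 For activity, negative = inhibition: 0% = DMSO vehicle and full inhibition = artemisinin control.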 Note: nearly all actives have a fitted effect of over 60% in size. Note: potency is the fitted concentration of half-maximal effect. The note with it: P. falciparum in erythrocytes, SYBR Green DNA, 72 h; series mostly up to 28.7 µM. Put shortly:
(§1)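 SYBR Green fluorescence of parasite DNA, read after lysis and overnight dark incubation, measured growth over 72 h in erythrocyte culture at 0.3% parasitemia and 2.5% hematocrit. Data normalised to DMSO and 0.29 uM artemisinin, with plate-drift correction.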

Experiment [4] deals with ATS189. The description is as above. The note with it: P. falciparum in erythrocytes, SYBR Green DNA, 72 h; series mostly up to 28.7 µM. Put shortly: as §1
Assay in experiment [5]: as above
The note with it: P. falciparum in erythrocytes, SYBR Green DNA, 72 h. In a few lines: as §1

Experiment [6] deals with 3D7. The experiment is described as above. The note with it: P. falciparum in erythrocytes, SYBR Green DNA, 72 h; series mostly up to 28.7 µM. Put shortly: as §1
The test system of experiment [7] is AA1029. Described as above. As to conditions: P. falciparum in erythrocytes, SYBR Green DNA, 72 h; series mostly up to 28.7 µM. Put shortly:
as §1

Experiment [8] deals with AS120. The description is as above. The note with it: P. falciparum in erythrocytes, SYBR Green DNA, 72 h; series mostly up to 28.7 µM. In a few lines:
as §1

The test system of experiment [9] is ATS95. Described as above. As to conditions: P. falciparum in erythrocytes, SYBR Green DNA, 72 h; series mostly up to 28.7 µM. In a few lines: as §1
The test system of experiment [10] is C2A. Described as above. As to conditions: P. falciparum in erythrocytes, SYBR Green DNA, 72 h; series mostly up to 28.7 µM. Put shortly:
as §1

Where [11] appears, read: measured here: PEO1 parental Z-AUC.
Setting [12] is: TFE3-RCC UOK109 viability, measured here: UOK109 Z-AUC.
[13] abbreviates: TFE3-RCC viability, measured here: UOK124 Z-AUC.
[14] abbreviates: TFE3-RCC viability, measured here: UOK145 Z-AUC.
[15] abbreviates: at 28.7 µM (top of the series), parasite line A.
Where [16] appears, read: at 28.7 µM (top of the series), parasite line B.
Setting [17] is: at 12.8 µM (top of the series), parasite line A.

On to `O=C(O)c1ccccc1C(=O)Nc1ccc(-c2ccccc2)cc1`, for which the Z-AUC in experiment [1] is 1.24 (inactive); in experiment [1] (setting [11]), 0.724; in experiment [1] (measured here: PEO4 Z-AUC), 0.552. Also, the z-score in [2] (setting [12]) stood at 0.921; in [2] (setting [13]) it was 0.86; in [2] (setting [14]), 0.469.
In the case of `COc1ccc(-c2coc3cc(O)ccc3c2=O)cc1`, the z-score in [2] (setting [12]) worked out at 0.416; in experiment [2] (setting [13]) it was 0.783; in [2] (setting [14]) it was 0.452.
With `CC(=O)O[C@]1(C(C)=O)CC[C@H]2[C@@H]3C=C(Cl)C4=CC(=O)[C@@H]5C[C@@H]5[C@]4(C)[C@H]3CC[C@@]21C`, the Z-AUC in experiment [1] was 0.151 (inactive); in [1] (setting [11]), 0.0304; in experiment [1] (measured here: PEO4 Z-AUC), 0.0664. In experiment [3], the Potency is 11.2 µM (active). Moreover, the Potency result in experiment [4] was “inactive”.
Consider `CCOc1ccc(Nc2nc(-c3c(C)nc4ccccn34)cs2)cc1`, for which the figures for the Z-AUC in experiment [1], in experiment [1] (setting [11]) and in experiment [1] (measured here: PEO4 Z-AUC) were -0.0903 (inactive), -0.777 and 0.137, respectively. Moreover, in [2] (TFE3-RCC UOK109 viability, active = Z-AUC below -0.8 in all three lines), the Potency is 0.00235 µM (active). Also, the z-score in experiment [2] (setting [12]) is -1.91; in experiment [2] (setting [13]), -2.79; in experiment [2] (setting [14]), -1.17.
In the case of `O=c1c(-c2ccc(O)cc2)coc2cc(O)ccc12`, the values for the Z-AUC in [1], in experiment [1] (setting [11]) and in experiment [1] (measured here: PEO4 Z-AUC) were 1.12 (inactive), 1.51 and 1.78, respectively. In addition, the figures for the z-score in experiment [2] (setting [12]), in experiment [2] (setting [13]) and in experiment [2] (setting [14]) were 0.875, 0.542 and 0.636, respectively.
For the molecule `CCC(=O)O[C@]1(C(=O)CO)CC[C@H]2[C@@H]3CCC4=CC(=O)CC[C@]4(C)[C@@H]3CC[C@@]21C`, the figures for the z-score in [2] (setting [12]), in experiment [2] (setting [13]) and in experiment [2] (setting [14]) were 1.05, 0.404 and 0.464, respectively.
`C=C1C(=O)OC(CCCCCCCC)C1C(=O)O` (stereo unspecified): the Z-AUC is 0.778 (inactive) in experiment [1], 0.453 in experiment [1] (setting [11]) and 0.342 in experiment [1] (measured here: PEO4 Z-AUC). The results for the z-score in experiment [2] (setting [12]), in [2] (setting [13]) and in experiment [2] (setting [14]) were 0.725, 0.792 and 0.524, respectively.
Consider `O=C(O)C=Cc1ccc(O)c(O)c1`, for which the figures for the z-score in experiment [2] (setting [12]), in [2] (setting [13]) and in [2] (setting [14]) were 1.03, 0.19 and 0.564, respectively.
As for `CC(=O)N[C@@H](CS)C(=O)O`, the Z-AUC in [1] is 0.621 (inactive); in [1] (setting [11]), 0.869; in experiment [1] (measured here: PEO4 Z-AUC), 0.504. The activity, negative = inhibition is -3.7% (inactive) in experiment [5] (setting [15]) and 16.4% (inactive) in [5] (setting [16]). For the same molecule, the molecule was called inactive in [6], in experiment [7], in experiment [9] and in experiment [10]. Moreover, the Potency entry in experiment [3], in experiment [8] and in experiment [4] was “inactive” in each case.
With `O=C(Nc1c(Cl)cncc1Cl)c1ccc(OC(F)F)c(OCC2CC2)c1`, the figures for the Z-AUC in experiment [1], in experiment [1] (setting [11]) and in [1] (measured here: PEO4 Z-AUC) were 0.0747 (inactive), 0.551 and 0.508, respectively. Moreover, the z-score in experiment [2] (setting [12]) is -0.715; in [2] (setting [13]), 0.259; in [2] (setting [14]), 0.585.
With `COc1ccc(Cc2nccc3cc(OC)c(OC)cc23)cc1OC`, the Z-AUC is -1.7 (inactive) in experiment [1], -1.2 in experiment [1] (setting [11]) and 0.243 in experiment [1] (measured here: PEO4 Z-AUC). Further, the activity, negative = inhibition in experiment [5] (setting [17]) was 0.631% (inactive); in experiment [5] (at 12.8 µM (top of the series), parasite line B), 6.88% (inactive). The Potency result in experiment [3], in experiment [8] and in experiment [4] was “inactive” each time. Also, the molecule was called inactive in experiment [7], in experiment [9] and in experiment [10].
Regarding `COc1ccc(-n2c(C)c([N+](=O)[O-])c3ccc(O)cc32)cc1`, the Z-AUC was -0.721 (inactive) in [1], -0.631 in experiment [1] (setting [11]) and -0.862 in experiment [1] (measured here: PEO4 Z-AUC). In addition, the z-score in [2] (setting [12]) amounted to 0.538; in experiment [2] (setting [13]), 0.575; in [2] (setting [14]), 0.643.
On to `Cc1cnc(C(=O)O)c[n+]1[O-]`, for which the Z-AUC was -0.768 (inactive) in experiment [1], -0.301 in experiment [1] (setting [11]) and -0.6 in [1] (measured here: PEO4 Z-AUC). Moreover, the values for the z-score in experiment [2] (setting [12]), in experiment [2] (setting [13]) and in [2] (setting [14]) were 1.58, 0.716 and 0.578, respectively. In addition, the activity, negative = inhibition was -1.49% (inactive) in experiment [5] (setting [15]) and -8.14% (inactive) in [5] (setting [16]). For the same molecule, the molecule was called inactive in experiment [6], in experiment [7], in [9] and in [10]. In addition, the Potency entry in [3], in experiment [8] and in experiment [4] was “inactive” in each case.
In the case of `CC(C)(C)OC(=O)N[C@H]1CCCCCC=C[C@@H]2C[C@@]2(C(=O)NS(=O)(=O)C2CC2)NC(=O)[C@@H]2C[C@@H](OC(=O)N3Cc4cccc(F)c4C3)CN2C1=O`, the Z-AUC in experiment [1] was 0.565 (inactive); in [1] (setting [11]) it was 0.658; in [1] (measured here: PEO4 Z-AUC), 1.2. Further, the z-score in experiment [2] (setting [12]) came out at 0.6; in experiment [2] (setting [13]) it was 0.826; in experiment [2] (setting [14]), 2.04.
On to `Clc1ccc(Cn2c(CN3CCCC3)nc3ccccc32)cc1`, for which the figures for the Z-AUC in experiment [1], in [1] (setting [11]) and in experiment [1] (measured here: PEO4 Z-AUC) were 1.16 (inactive), 0.912 and 1.11, respectively. Also, in [5] (setting [17]), the activity, negative = inhibition is 5.36% (inactive). Moreover, the call in experiment [6], in experiment [7], in experiment [9] and in experiment [10] was inactive. Also, the Potency in experiment [3] is 3.16 µM (active). For the same molecule, the Potency entry in experiment [8] and in [4] was “inactive” in each case.
